# According to PubChem BioAssay (NCATS):
# Values joined by “and” are separate entries in the source; they are usually repeats but may differ in a detail not shown here. Equal values may be shown once. Records with an inconclusive call do not appear. Active and inactive are the calls of the source. Unless noted, the rule behind the calls is not given here.
# Tests used:
# [1] = qHTS profiling for inhibitors of Plasmodium falciparum (3D7) proliferation (AID 743322);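 note: infected erythrocytes exposed to compound for 72 h before lysis; 100% = DMSO vehicle wells and 0% = 0.29 µM artemisinin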; conditions: P. falciparum 3D7 proliferation; at 28.7 µM (top of the series)
# How it was run: (§1)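 Erythrocytes infected with P. falciparum (0.3% parasitemia, 2.5% hematocrit) incubated with compounds 72 h at 37 C, 5% CO2. Lysis with saponin/Triton buffer containing SYBR Green I, overnight at room temperature in the dark; DNA fluorescence (485/535 nm) normalised to 0.29 uM artemisinin and DMSO.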
# [2] = qHTS profiling for inhibitors of Plasmodium falciparum (DD2) proliferation (AID 743323); conditions: lower = more inhibition; at 28.7 µM (top of the series)
# How it was run: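 1536-well qHTS; infected RBCs 0.3% parasitemia/2.5% Hct final; cpd 72 h 37 C 5% CO2; lysis buffer + SYBR Green I, o/n RT dark; FI 485/535; norm. to 0.29 uM artemisinin and DMSO, plate-stack corrected.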
# [3] = qHTS profiling for inhibitors of Plasmodium falciparum (HB3) proliferation (AID 743324; active = well fitted curve in the direction sought with a large enough effect; an effect the other way counts as inactive or inconclusive;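 note: 100% = DMSO vehicle wells and 0% = artemisinin-treated control wells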); conditions: Plasmodium falciparum HB3 blood-stage proliferation; at 28.7 µM (top of the series)
# How it was run: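 P. falciparum HB3 grown in erythrocytes (0.3% parasitemia, 2.5% hematocrit final) with compound for 72 h at 37 C, 5% CO2. Parasite DNA detected by SYBR Green after saponin/triton lysis overnight; normalized to 0.29 uM artemisinin and DMSO.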
# [4] = qHTS profiling of the MIPE4 collection as inhibitors of Plasmodium falciparum (3D7) proliferation (AID 743344);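 note: scaled between DMSO vehicle wells and 0.29 µM artemisinin as full inhibition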; conditions: P. falciparum 3D7 in erythrocytes, SYBR Green DNA fluorescence, 72 h; at 28.5 µM (top of the series) unless noted
# How it was run: as §1
# [5] = qHTS profiling of the MIPE4 collection as inhibitors of Plasmodium falciparum (DD2) proliferation (AID 743345); conditions: P. falciparum Dd2 in erythrocytes, SYBR Green DNA, 72 h; at 28.5 µM (top of the series) unless noted
# How it was run: as §1
# [6] = qHTS profiling of the MIPE4 collection as inhibitors of Plasmodium falciparum (DD2) proliferation (Rep 2) (AID 743346); conditions: P. falciparum Dd2 in erythrocytes, SYBR Green DNA, 72 h; at 28.5 µM (top of the series) unless noted
# How it was run: as §1
# [7] = qHTS profiling of the MIPE4 collection as inhibitors of Plasmodium falciparum (HB3) proliferation (AID 743347);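 note: plate controls were DMSO vehicle wells for no effect and artemisinin wells for full effect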; conditions: P. falciparum HB3 in erythrocytes, SYBR Green DNA, 72 h; at 28.5 µM (top of the series) unless noted
# How it was run: as §1
# [8] = High-throughput drug toxicity screening in the BPDCN cell line Gen2.2 (AID 1224824); conditions: Gen2.2 BPDCN cells; at 45.8 µM (top of the series) unless noted;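 note: cells exposed to compounds for 48 h before reading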
# How it was run: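 Gen2.2 cells, 500 per well in phenol red-free RPMI with 10% FBS, exposed to compounds 48 h at 37 C, 5% CO2; viability by CellTiter-Glo luminescence. Percent activity scaled to DMSO (100%) and 9.2 uM bortezomib final (0%).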
# [9] = High-throughput drug toxicity screening in the BPDCN cell line Cal-1 (AID 1224825); conditions: Cal-1 BPDCN cell viability, qHTS; at 45.8 µM (top of the series) unless noted
# How it was run: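 Cal-1 cells, 500 per well in phenol-red-free RPMI with 10% FBS, exposed to compounds for 48 hours at 37C, 5% CO2. Viability read by CellTiter-Glo luminescence; percent activity normalized to DMSO (100%) and 9.2 uM bortezomib final (0%).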
# [10] = qHTS assay for measurement of the activity of small molecule inhibitors on Zika virus induced Caspase-3 activity in human iPSC derived neural progenitor cells (hNPCs) (AID 1224857; active = well fitted curve in the direction sought with a large enough effect; an effect the other way counts as inactive or inconclusive; note: % of control where 0% means no effect; nearly all actives have a fitted effect of over 65% in size)
# How it was run: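 Caspase-3/7 induction by a 6-hour ZIKV infection was quantified with a luminescent Caspase-Glo 3/7 reagent incubated 30 minutes at room temperature. Compounds were preincubated with hNPCs for 1 hour; inhibition was calculated against uninfected and infected control wells.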
SMILES,remaining parasite growth % (stronger effect = lower value) [1],"activity, percent of control [2]","remaining proliferation (% of control), lower = more inhibition [3]","parasite growth, % of DMSO control [4]","parasite growth remaining, % of DMSO control (lower = more inhibition) [5]","parasite growth, % of control (lower = inhibition) [6]","growth, % of control [7]","cell viability, % of control (lower = more cytotoxic) [8]",viability (% of control) [9],Potency [10]
CC[C@@H]1C(=O)N(C)c2cnc(Nc3ccc(C(=O)NC4CCN(C)CC4)cc3OC)nc2N1C1CCCC1,0.0061%,0.0959%,-0.331%,4.91%,6.75%,17.2%,6.34%,4.74%,2.57%,inactive
Cc1cc(Nc2cc(N3CCN(C)CC3)nc(C=Cc3ccccc3)n2)n[nH]1,0.147%,3.11%,0.814%,5.15% [at 57.5 µM],6.9% [at 57.5 µM],8.07% [at 57.5 µM],2.5% [at 57.5 µM],9.99% [at 92.2 µM],3.23% [at 92.2 µM],inactive
CC(C)[C@H](C(=O)Nc1ccc(C(=O)NO)cc1)c1ccccc1,-0.0537%,0.199%,0.544%,5.04%,6.95%,12.7%,9.39%,13.6%,6.36%,inactive
CCCCCN(CCC12CC3CC(CC(C3)C1)C2)C(=O)NCCCc1ccncc1,7.44%,32.6%,7.47%,6.26%,11.7%,13.6%,–,111%,94.4%,inactive
CC(C)(C)OC(=O)Nc1ccc(-c2cc(C(=O)NCCCCCCC(=O)NO)no2)cc1,-1.38%,-0.213%,0.579%,4.81%,6.42%,12.7%,3.96%,4.96%,3.94%,inactive
O=C(NCCS(=O)(=O)c1ccc(C(F)(F)F)cn1)c1ccc(Cl)cc1,98.8%,98.7%,99.7%,127%,103%,82.3%,84.8%,146%,123%,inactive
C[C@@H](Oc1cc(-c2cnn(C3CCNCC3)c2)cnc1N)c1c(Cl)ccc(F)c1Cl,-1.04%,1.46%,-2.16%,5.26%,5.84%,10.7%,2.36%,13.2%,3.63%,inactive
COC(=O)[C@]12CCC(C)(C)C[C@@H]1[C@@H]1C(=O)C=C3[C@@]4(C)C=C(C#N)C(=O)C(C)(C)[C@@H]4CC[C@@]3(C)[C@]1(C)CC2,0.25%,0.779%,2.29%,13.9%,7.23%,25.5%,–,3.73%,2.87%,inactive
COc1ccc(C=Cc2cc(OC)c(OC)c(OC)c2)cc1O,92%,104%,84.7%,36%,21.1%,44%,–,10.8%,8.52%,inactive
Clc1cccc(-n2nnnc2NCc2ccccc2Oc2ccccn2)c1Cl,–,–,–,–,–,–,–,100%,100%,inactive
N#Cc1c(O)c2c(-c3ccc(-c4ccccc4O)cc3)csc2[nH]c1=O,93.3%,96%,87.6%,70.3%,94.8%,47.7%,–,185%,108%,inactive
CC(C)(C)c1cc(NC(=O)Nc2ccc(-c3cn4c(n3)sc3cc(OCCN5CCOCC5)ccc34)cc2)no1,-1.57%,0.456%,-0.226%,4.46%,7.47%,15.2%,2.53%,252%,75.9%,inactive
C=CC(=O)N1CCC[C@@H](n2nc(-c3ccc(Oc4ccccc4)cc3)c3c(N)ncnc32)C1,–,–,–,–,–,–,–,43.2%,6.59%,inactive
Cc1nc2cnc3ccc(C#Cc4cccnc4)cc3c2n1-c1ccc(C(C)(C)C#N)cc1,-1.11%,0.126%,-0.656%,4.38%,7.19%,13.9%,3.51%,3.34%,16.6%,inactive
Fc1cc(-c2cccc3ncc(-c4cnn(C5CCNCC5)c4)nc23)cc(F)c1CN1CCOCC1,–,–,–,–,–,–,–,5.16%,5.7%,inactive
O=C(C=Cc1cccc(S(=O)(=O)Nc2ccccc2)c1)NO,0.201%,0.981%,0.6%,4.9% [at 57.5 µM],6.53% [at 57.5 µM],18.3% [at 57.5 µM],8.45% [at 57.5 µM],8.69% [at 92.2 µM],3.98% [at 92.2 µM],inactive
O=C(NCCCNc1nc(Nc2cccc(NC(=O)N3CCCC3)c2)ncc1I)c1cccs1,2.01% and 8.72%,5.54% and 10.1%,1.48% and 5.6%,6.21%,12.5%,28.1%,4.4%,5.4%,2.96%,inactive
CC(=O)OCC(=O)[C@@]1(O)[C@H](C)C[C@H]2[C@@H]3C=C(C)C4=Cc5c(cnn5-c5ccccc5)C[C@]4(C)[C@@H]3[C@@H](O)C[C@@]21C,-0.774%,-0.0557%,-1.72%,6.78%,6.63%,21.4%,10.8%,102%,45.8%,inactive
Nc1cc(C(F)(F)F)c(-c2cc(N3CCOCC3)nc(N3CCOCC3)n2)cn1,90.8%,69.9%,58.8%,19.5%,94%,41.5%,–,9.37%,11.1%,inactive
CC(C)C[C@H](NC(=O)CNC(=O)c1cc(Cl)ccc1Cl)B(O)O,-0.752%,-0.333%,-0.908%,5.16%,7.7%,7.79%,3.75%,2.43%,4.79%,inactive
Cc1[nH]c2ccccc2c1CCNCc1ccc(C=CC(=O)NO)cc1,-0.764%,-0.223%,-0.887%,4.38%,7.14%,6.72%,–,7.87%,7.62%,inactive
